# Results published in the supplement of paper PMC8728848.
# This excerpt belongs to a sample that is enriched for the strongest signals.
# B1: rMpL (Macrolepiota procera) (protein)
# chain: MSTQVSSGRTYKITNVIAGTVIDLSGEDNKSIIGYPYHSGKNQQWTFNWTGKAWTLRSASSGSYLGIEGTPAGGTRLVAVNDPFEWHIWRDEANENAFRIFVPFTNYNLDLSGYGDTTPGTPVQLWWTWEGLHQTWTIDRP
# Legend:
# Experiment in all cases: glycan array binding signal (z-score within array); higher = stronger binding
# Settings in all cases: glycan notation: IUPAC condensed, linker removed
# [1] = biological target: Gal(b1-4)GlcNAc(b1-3)Gal(b1-4)GlcNAc(b1-3)Gal(b1-4)GlcNAc(b1-3)Gal(b1-4)GlcNAc(b1-2)Man(a1-3)[Gal(b1-4)GlcNAc(b1-3)Gal(b1-4)GlcNAc(b1-3)Gal(b1-4)GlcNAc(b1-3)Gal(b1-4)GlcNAc(b1-2)Man(a1-6)]Man(b1-4)GlcNAc(b1-4)[Fuc(a1-6)]GlcNAc
# Method in brief: (§1)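 Glycan array data came from 3228 arrays in the Consortium for Functional Glycomics database, and only arrays with an available protein sequence were kept. Glycan names were put into IUPAC-condensed notation, and columns mapping to the same glycan were averaged. The binding signal is a within-array Z-score, averaged across arrays of one protein sequence run at different concentrations or buffers and across linkers. A negative Z-score can be read as non-binding.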
# [2] = biological target: Gal(b1-4)GlcNAc(b1-3)Gal(b1-4)GlcNAc(b1-3)Gal(b1-4)GlcNAc(b1-3)Gal(b1-4)GlcNAc(b1-2)[Gal(b1-4)GlcNAc(b1-3)Gal(b1-4)GlcNAc(b1-3)Gal(b1-4)GlcNAc(b1-3)Gal(b1-4)GlcNAc(b1-6)]Man(a1-6)[Gal(b1-4)GlcNAc(b1-3)Gal(b1-4)GlcNAc(b1-3)Gal(b1-4)GlcNAc(b1-3)Gal(b1-4)GlcNAc(b1-2)Man(a1-3)]Man(b1-4)GlcNAc(b1-4)[Fuc(a1-6)]GlcNAc
# Method in brief: as §1
# [3] = biological target: Gal(b1-4)GlcNAc(b1-3)Gal(b1-4)GlcNAc(b1-3)Gal(b1-4)GlcNAc(b1-3)Gal(b1-4)GlcNAc(b1-3)Gal(b1-4)GlcNAc(b1-2)[Gal(b1-4)GlcNAc(b1-3)Gal(b1-4)GlcNAc(b1-3)Gal(b1-4)GlcNAc(b1-3)Gal(b1-4)GlcNAc(b1-3)Gal(b1-4)GlcNAc(b1-6)]Man(a1-6)[Gal(b1-4)GlcNAc(b1-3)Gal(b1-4)GlcNAc(b1-3)Gal(b1-4)GlcNAc(b1-3)Gal(b1-4)GlcNAc(b1-3)Gal(b1-4)GlcNAc(b1-2)Man(a1-3)]Man(b1-4)GlcNAc(b1-4)[Fuc(a1-6)]GlcNAc
# Method in brief: as §1
# [4] = biological target: Gal3S(b1-3)[Fuc(a1-4)]GlcNAc
# Method in brief: as §1
# Gal3S(b1-4)Glc = biological target: Gal3S(b1-4)Glc
# Method in brief: as §1
# [5] = biological target: Gal3S(b1-4)[Fuc(a1-3)]GlcNAc6S
# Method in brief: as §1
# Gal6S(b1-4)Glc = biological target: Gal6S(b1-4)Glc
# Method in brief: as §1
# GalNAc(a1-3)GalNAc = biological target: GalNAc(a1-3)GalNAc
# Method in brief: as §1
# Glc(a1-4)Glc = biological target: Glc(a1-4)Glc
# Method in brief: as §1
# [6] = biological target: GlcNAc(b1-2)Man(a1-3)[GlcNAc(b1-2)Man(a1-6)]Man(b1-4)GlcNAc(b1-4)GlcNAc
# Method in brief: as §1
# [7] = biological target: GlcNAc(b1-3)Gal(b1-3)GalNAc
# Method in brief: as §1
# [8] = biological target: GlcNAc(b1-3)Gal(b1-4)GlcNAc(b1-3)Gal(b1-4)GlcNAc(b1-3)Gal(b1-4)GlcNAc(b1-3)Gal(b1-4)GlcNAc(b1-2)Man(a1-3)[GlcNAc(b1-3)Gal(b1-4)GlcNAc(b1-3)Gal(b1-4)GlcNAc(b1-3)Gal(b1-4)GlcNAc(b1-3)Gal(b1-4)GlcNAc(b1-2)Man(a1-6)]Man(b1-4)GlcNAc(b1-4)[Fuc(a1-6)]GlcNAc
# Method in brief: as §1
# [9] = biological target: GlcNAc(b1-4)GlcNAc(b1-4)GlcNAc
# Method in brief: as §1
# [10] = biological target: Man(a1-2)Man(a1-3)[Man(a1-6)]Man(a1-6)[Man(a1-2)Man(a1-3)]Man(b1-4)GlcNAc(b1-4)GlcNAc
# Method in brief: as §1
# [11] = biological target: Man(a1-3)[Man(a1-6)]Man(a1-6)[Man(a1-3)]Man
# Method in brief: as §1
# [12] = biological target: Neu5Ac(a2-3)Gal(b1-4)GlcNAc(b1-3)Gal(b1-4)GlcNAc(b1-6)[Gal(b1-3)]GalNAc
# Method in brief: as §1
# [13] = biological target: Neu5Ac(a2-3)Gal(b1-4)[Fuc(a1-3)]GlcNAc
# Method in brief: as §1
# [14] = biological target: Neu5Ac(a2-3)Gal(b1-4)[Fuc(a1-3)]GlcNAc(b1-6)[Neu5Ac(a2-3)Gal(b1-3)]GalNAc
# Method in brief: as §1
# [15] = biological target: Neu5Ac(a2-6)Gal(b1-4)GlcNAc
# Method in brief: as §1
# [16] = biological target: Neu5Ac(a2-6)Gal(b1-4)GlcNAc(b1-2)Man(a1-3)[Neu5Ac(a2-6)Gal(b1-4)GlcNAc(b1-2)Man(a1-6)]Man(b1-4)GlcNAc(b1-4)[Fuc(a1-6)]GlcNAc
# Method in brief: as §1
# [17] = biological target: Neu5Ac(a2-6)Gal(b1-4)GlcNAc(b1-2)Man(a1-6)[Gal(b1-4)GlcNAc(b1-2)Man(a1-3)]Man(b1-4)GlcNAc(b1-4)GlcNAc
# Method in brief: as §1
# [18] = biological target: Neu5Ac(a2-6)Gal(b1-4)GlcNAc(b1-3)Gal(b1-4)GlcNAc
# Method in brief: as §1
# [19] = biological target: Neu5Ac(a2-6)GalNAc(b1-4)GlcNAc
# Method in brief: as §1
# [20] = biological target: Neu5Ac(a2-6)GlcNAc(b1-4)GlcNAc
# Method in brief: as §1
# [21] = biological target: Neu5Ac(a2-8)Neu5Ac(a2-8)Neu5Ac(a2-3)[GalNAc(b1-4)]Gal(b1-4)Glc
# Method in brief: as §1
# [22] = biological target: Neu5Ac(b2-6)Gal(b1-4)GlcNAc
# Method in brief: as §1
# [23] = biological target: Neu5Ac9Ac(a2-3)Gal(b1-3)GlcNAc
# Method in brief: as §1
# [24] = biological target: Neu5Ac9Ac(a2-3)Gal(b1-4)GlcNAc
# Method in brief: as §1
# [25] = biological target: Neu5Gc(a2-3)Gal(b1-3)[Fuc(a1-4)]GlcNAc
# Method in brief: as §1
# Neu5Gc(a2-6)GalNAc = biological target: Neu5Gc(a2-6)GalNAc
# Method in brief: as §1
binder,measurement,setting,value
B1,glycan array binding signal (z-score),[1],3.33
same,glycan array binding signal (z-score),[2],4.7
same,glycan array binding signal (z-score),[3],4.6
same,glycan array binding signal (z-score),[4],-0.271
same,glycan array binding signal (z-score),Gal3S(b1-4)Glc,-0.325
same,glycan array binding signal (z-score),[5],-0.333
same,glycan array binding signal (z-score),Gal6S(b1-4)Glc,-0.233
same,glycan array binding signal (z-score),GalNAc(a1-3)GalNAc,-0.265
same,glycan array binding signal (z-score),Glc(a1-4)Glc,-0.289
same,glycan array binding signal (z-score),[6],-0.322
same,glycan array binding signal (z-score),[7],-0.302
same,glycan array binding signal (z-score),[8],-0.17
same,glycan array binding signal (z-score),[9],-0.382
same,glycan array binding signal (z-score),[10],-0.35
same,glycan array binding signal (z-score),[11],-0.268
same,glycan array binding signal (z-score),[12],-0.198
same,glycan array binding signal (z-score),[13],-0.32
same,glycan array binding signal (z-score),[14],-0.185
same,glycan array binding signal (z-score),[15],-0.358
same,glycan array binding signal (z-score),[16],-0.168
same,glycan array binding signal (z-score),[17],0.028
same,glycan array binding signal (z-score),[18],-0.363
same,glycan array binding signal (z-score),[19],-0.425
same,glycan array binding signal (z-score),[20],-0.364
same,glycan array binding signal (z-score),[21],-0.174
same,glycan array binding signal (z-score),[22],-0.33
same,glycan array binding signal (z-score),[23],-0.374
same,glycan array binding signal (z-score),[24],0.277
same,glycan array binding signal (z-score),[25],-0.335
same,glycan array binding signal (z-score),Neu5Gc(a2-6)GalNAc,-0.358
